Compound activity deposited in PubChem BioAssay by National Center for Advancing Translational Sciences (NCATS).
Shown are actives, neighbours in structure and some others; about 8.2% of the full set was active somewhere.
ELG1 DNA repair: inhibitors of ELG1-dependent DNA repair in HEK293T cells. Potency, µM (highest dose often 46.1 µM), inactives show at the top dose activity change, negative = inhibition, most hits filed as inhibitors. actives 2.3% (n = 330,000). HEK293T ELG1-luciferase reporter, luminescence, 16 h; DNA damage induced by 5-fluorouridine. AID 504467; note: % is set by controls: 0 for no effect and ±100 for the full control effect; nearly all actives have a fitted effect of over 55% in size
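DMSO vehicle served as the neutral condition. Each well held 2,000 cells given 5-fluorouridine plus compound; after 16 hr at 37 °C/5% CO2, ONE-Glo was added and luciferase measured 30 min later.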
SW480 rerep: induces DNA re-replication in SW480 colon adenocarcinoma cells. actives 1.8% (n = 340,000). SW480 DNA re-replication, Hoechst DNA content imaging, 48 h. Potency, µM (top dose mostly 46.1 µM), for the others: top-dose re-replication activation, most hits filed as activators; note: % of control where 0% means no effect; nearly all actives have a fitted effect of over 55% in size
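First, 250 cells per well were seeded. Next, compound or vehicle (23 nL) was pinned in, plates sat 48 hr at 37 C. Finally Hoechst was added for 40 min before fluorescence scanning.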
KB-V1 cytotox: kills drug-selected multidrug resistant KB-V1 cells; KB-V1 MDR cells viability, CellTiter-Glo, 72 h; actives 3.4% (n = 400,000); AID 1347076; Potency, µM (series often up to 46.1 µM), usual class: cytotoxic; note: % is set by controls: 0 for no effect and ±100 for the full control effect; nearly all actives have a fitted effect of over 60% in size
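Readout: CellTiter-Glo luminescence, 10 min after addition. Cells: KB-V1 MDR subline, 72 h at 37 degrees C with compound. Analysis: corrected, normalized data fitted to concentration-effect curves.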
KB-3-1 cytotox: KB-3-1 parental cell cytotoxicity | actives 1.4% (n = 400,000) | KB-3-1 viability, CellTiter-Glo ATP luminescence, 72 h | Potency, µM (highest dose often 46.1 µM), most hits filed as cytotoxic; note: % is set by controls: 0 for no effect and ±100 for the full control effect; nearly all actives have a fitted effect of over 60% in size
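Luminescent ATP read-out (CellTiter-Glo) measures survival of drug-naive KB-3-1 cells after 72 h compound exposure at 37 °C. Titration series was screened from lowest to highest concentration, with DMSO vehicle plates as background controls.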
MCF10A rerep: DNA re-replication induction in MCF 10a cells; AID 624296; Potency, µM (highest dose often 46.1 µM), for inactives: top-dose activity, positive = re-replication, usual class: activators; actives 2.9% (n = 350,000); MCF 10A DNA re-replication, Hoechst nuclear intensity, 48 h; note: % of control where 0% means no effect; nearly all actives have a fitted effect of over 50% in size
* marks the source's active call; other numbers are inactive results; i = inactive; ? = inconclusive; . = not tested or not shown. Calls come from the whole dose curve; as a rule, active = well fitted curve in the direction sought with a large enough effect; inconclusive = small, poorly fitted or top-dose-only effect, or another doubt; inactive = no such curve, though single readings can be large; an effect the other way counts as inactive or inconclusive. Potency is the fitted concentration of half-maximal effect.

SMILES | ELG1 DNA repair | SW480 rerep | KB-V1 cytotox | KB-3-1 cytotox | MCF10A rerep
COc1ccc(-n2c(CN3CCN(c4ccccc4)CC3)nc3ccc([N+](=O)[O-])cc3c2=O)c(OC)c1 | -6.2% | 2.0% | i | i | -30.6%
Cc1cccc(N(C)S(=O)(=O)c2ccc(-c3cnc(C4CC4)o3)cc2)c1 | -21.9% | 0.146µM* | ? | ? | 23.1µM*
COC(=O)c1ccc(CNC(=O)c2ccc(S(=O)(=O)N3CCCC(C)C3)cc2)cc1 (stereo unspecified) | 4.4% | -5.0% | 16.4µM* | i | -1.1%
COc1ccc(S(=O)(=O)N2CCC(C(=O)Nc3ccc4c(c3)OCCO4)CC2)cc1OC | -17.8% | 8.9% | 18.4µM* | i | 2.1%
CCN(C(=O)CSc1nc2n[nH]c(C)c2c(=N)n1-c1ccc(Cl)c(C)c1)c1cccc(C)c1 | ? | ? | ? | ? | 8.2µM*
CCc1ccc(CN2CCC(n3nccc3NC(=O)c3ccccc3Cl)CC2)cc1 | 2.5% | 2.1% | 18.4µM* | i | ?
CCn1cc[n+](C)c1P(c1ccccc1)c1ccccc1 | 10.1% | -1.5% | i | 7.31µM* | -0.8%
CCCN(CCC)c1nc(N)c(C#N)c(CC#N)c1C#N | -25.7% | 13.6% | i | i | 6.51µM*
COCCn1c(=N)c(S(=O)(=O)c2ccc(F)cc2)cc2c(=O)n3ccccc3nc21 | 0.0% | 20.6µM* | i | ? | 18.4µM*
O=C1C(Cc2ccc(F)cc2)SC(=Nc2ccccc2)N1c1ccccc1 (stereo unspecified) | 1.7% | . | ? | i | 23.2%
COc1ccccc1CN(C)C(C)C(=O)Nc1cccc(C(C)=O)c1 (stereo unspecified) | ? | -5.5% | ? | i | 9.2%
Cc1ccc(CNC(=O)C2CCCN2C(=O)Nc2ccc(C)cc2)cc1 (stereo unspecified) | -3.5% | 3.6% | i | i | -10.3%
CSc1ccc(-c2nc(CSCC(=O)NC3CC3)c(C)o2)cc1 | 24.9% | 11.4% | i | i | 1.5%
COC(=O)[C@@]12C[C@@H](CC(=O)N3CCCCC3)C(=O)N(Cc3ccccc3)C1=CCC(C)(C)C2 | . | . | ? | i | .
CCn1c(SCC(=O)Nc2ccc(OC)c(OC)c2)nnc1-c1cnccn1 | 14.5% | -1.2% | i | i | 8.1%
CCOC(=O)c1[nH]c(C)c(C(=O)c2cc(F)ccc2F)c1C | 28.9% | 1.03µM* | ? | 0.92µM* | 1.16µM*
O=C(Cn1nc2ccccc2n1)N/N=C/c1cc([N+](=O)[O-])ccc1O | 6.51µM* | 15.0% | ? | ? | ?
Nc1c(Cl)ncnc1N/N=C/c1ccnc2ccccc12 | 23.7% | 17.1% | ? | i | 13.9%
CCOc1cc(S(=O)(=O)N2CC=C(c3ccc(F)cc3)CC2)c(OCC)cc1-n1cnnn1 | 5.8µM* | -5.6% | ? | ? | -0.1%
O=C(NCCOc1ccccc1)c1ccccc1[N+](=O)[O-] | 20.8% | 1.7% | i | i | 1.4%
O=C(Nc1ccccc1Cl)O/N=C/c1ccc(F)cc1 | . | -9.6% | i | i | -5.1%
O=C(N/N=C/c1cccc2ccccc12)c1cc2ccccc2o1 | -9.3% | 114.1% | ? | ? | 11.6µM*
CNS(=O)(=O)c1cccc(C(=O)OCc2cc(=O)oc3c(C)c(O)ccc23)c1 | 23.1µM* | -11.2% | i | i | ?
Cc1ccccc1NC(=O)Cn1nnc(-c2ccc(CN3CCC(C)CC3)cc2)n1 | -0.1% | -3.6% | ? | i | 0.5%
Cc1ccc(NC(=O)c2ccccc2OCc2c(C)noc2C)cc1S(=O)(=O)N(C)C | ? | 0.7% | 2.31µM* | i | -0.6%
CCCn1nc(NC(=O)c2cccs2)c2cc3ccc(C)cc3nc21 | -27.4% | 14.6µM* | i | i | ?
O=C1OC(C(=O)Nc2cc(C(F)(F)F)ccc2Cl)Cc2ccccc21 (stereo unspecified) | . | . | i | i | .
Cc1nn(-c2cccc(Cl)c2)c2nc(-c3ccco3)cc(C(=O)O)c12 | 5.3% | -4.8% | i | i | 14.6µM*
